The campaign covered roughly 5,500 compounds. About 2,000 (36%) were called active. Inconclusive results (about 18%) are left out. Cut-off read from the data, not from the text of the source: active = normalized growth mostly below about 0.91 (no sharp cut-off); inconclusive = no clear call, values can overlap the other calls; inactive = mostly above about 0.92. The list shows a part of the results.
Test: chemical genetic growth profiling, strain panel (AID 1159580);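 note: tested at 20 µM; growth read once vehicle control cultures reached saturation at 30 °C; 1 = growth at the plate median or of vehicle wells; lower values mean less growth of the strain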
Details: growth OD

Measured: normalized growth

CC(=O)[C@@]1(O)CCC2C3C[C@H](C)C4=CC(=O)C=CC4(C)[C@@]3(F)[C@@H](O)C[C@@]21C (stereo partly drawn)
inactive: S. cerevisiae deletion strains, locus YJR066W, strain TOR1, hits give low values 0.936 | S. cerevisiae deletion strains, locus YKL009W, strain mrt4, hits give low values 1.01 | S. cerevisiae deletion strains, locus YKL068W, hits give low values 1.01 | S. cerevisiae deletion strains, locus YKL085W, strain MDH1 (second series), hits give low values 1.01 | S. cerevisiae deletion strains, locus YKL085W, strain MDH1, hits give low values 1.01 | S. cerevisiae deletion strains, locus YKL160W, strain elf1, hits give low values 0.976 | S. cerevisiae deletion strains, locus YKL190W, strain CNB1, hits give low values 0.988 | S. cerevisiae deletion strains, locus YKR001C, strain vps1, hits give low values 0.987 | S. cerevisiae deletion strains, locus YKR026C, strain gcn3, hits give low values 0.982 | S. cerevisiae deletion strains, locus YKR091W, strain srl3, hits give low values 0.956 | S. cerevisiae deletion strains, locus YLL001W, strain dnm1, hits give low values 1.01 | S. cerevisiae deletion strains, locus YLL026W, hits give low values 0.979 | S. cerevisiae deletion strains, locus YLL041C, strain sdh2, hits give low values 0.988 | S. cerevisiae deletion strains, locus YLR027C, strain aat2, hits give low values 0.978 | S. cerevisiae deletion strains, locus YLR039C, strain RIC1, hits give low values 1.03 | S. cerevisiae deletion strains, locus YLR058C, strain SHM2, hits give low values 1.01 | S. cerevisiae deletion strains, locus YLR102C, strain apc9, hits give low values 1 | S. cerevisiae deletion strains, locus YLR113W, strain HOG1, hits give low values 0.988 | S. cerevisiae deletion strains, locus YLR221C, strain rsa3, hits give low values 0.968 | S. cerevisiae deletion strains, locus YLR258W, strain gsy2, hits give low values 0.971 | S. cerevisiae deletion strains, locus YLR262C, strain YPT6 (second series), hits give low values 0.981 | S. cerevisiae deletion strains, locus YLR262C, strain YPT6, hits give low values 0.98 | S. cerevisiae deletion strains, locus YLR268W, strain sec22, hits give low values 0.991 | S. cerevisiae deletion strains, locus YLR320W, strain mms22, hits give low values 0.962 | S. cerevisiae deletion strains, locus YLR330W, strain CHS5, hits give low values 1 | S. cerevisiae deletion strains, locus YLR342W, strain FKS1 (second series), hits give low values 0.992 | S. cerevisiae deletion strains, locus YLR342W, strain FKS1, hits give low values 0.979 | S. cerevisiae deletion strains, locus YLR357W, strain rsc2, hits give low values 0.951 | S. cerevisiae deletion strains, locus YLR370C, strain arc18, hits give low values 0.982 | S. cerevisiae deletion strains, locus YLR371W, strain rom2, hits give low values 1 | S. cerevisiae deletion strains, locus YLR384C, strain iki3, hits give low values 0.981 | S. cerevisiae deletion strains, locus YLR418C, strain cdc73, hits give low values 1.02 | S. cerevisiae deletion strains, locus YML016C, strain PPZ1, hits give low values 1 | S. cerevisiae deletion strains, locus YML032C, strain rad52, hits give low values 0.996 | S. cerevisiae deletion strains, locus YML120C, strain ndi1, hits give low values 0.954 | S. cerevisiae deletion strains, locus YML124C, strain tub3, hits give low values 1.01 | S. cerevisiae deletion strains, locus YMR058W, strain fet3, hits give low values 0.983 | S. cerevisiae deletion strains, locus YMR078C, strain ctf18, hits give low values 1 | S. cerevisiae deletion strains, locus YMR125W, strain sto1, hits give low values 0.965 | S. cerevisiae deletion strains, locus YMR129W, hits give low values 0.964 | S. cerevisiae deletion strains, locus YMR205C, strain PFK2, hits give low values 0.975 | S. cerevisiae deletion strains, locus YMR223W, strain ubp8, hits give low values 1.04 | S. cerevisiae deletion strains, locus YMR231W, strain pep5, hits give low values 0.973 | S. cerevisiae deletion strains, locus YMR307W, strain GAS1, hits give low values 0.976 | S. cerevisiae deletion strains, locus YNL067W, strain RPL9B, hits give low values 0.993 | S. cerevisiae deletion strains, locus YNL071W, strain lat1, hits give low values 0.972 | S. cerevisiae deletion strains, locus YNL128W, strain TEP1, hits give low values 1.01 | S. cerevisiae deletion strains, locus YNL153C, strain GIM3, hits give low values 0.992 | S. cerevisiae deletion strains, locus YNL183C, strain NPR1, hits give low values 0.942 | S. cerevisiae deletion strains, locus YNL209W, strain ssb2, hits give low values 0.98 | S. cerevisiae deletion strains, locus YNL233W, strain BNI4, hits give low values 1 | S. cerevisiae deletion strains, locus YNL248C, strain rpa49, hits give low values 0.914 | S. cerevisiae deletion strains, locus YNL250W, strain rad50, hits give low values 1.03 | S. cerevisiae deletion strains, locus YNL271C, strain bni1, hits give low values 1.02 | S. cerevisiae deletion strains, locus YNL298W, strain CLA4, hits give low values 0.999 | S. cerevisiae deletion strains, locus YNL307C, strain MCK1, hits give low values 1.02 | S. cerevisiae deletion strains, locus YNL322C, strain KRE1 (second series), hits give low values 0.955 | S. cerevisiae deletion strains, locus YNR049C, strain mso1, hits give low values 0.951 | S. cerevisiae deletion strains, locus YNR052C, strain pop2, hits give low values 1.01 | S. cerevisiae deletion strains, locus YOL012C, strain htz1 0.807 | S. cerevisiae deletion strains, locus YOL147C, strain pex11, hits give low values 1.01 | S. cerevisiae deletion strains, locus YOR001W, strain rrp6, hits give low values 0.971 | S. cerevisiae deletion strains, locus YOR061W, strain CKA2, hits give low values 1.01 | S. cerevisiae deletion strains, locus YOR069W, strain VPS5, hits give low values 1 | S. cerevisiae deletion strains, locus YOR070C, strain gyp1, hits give low values 0.986 | S. cerevisiae deletion strains, locus YOR080W, strain dia2, hits give low values 0.975 | S. cerevisiae deletion strains, locus YOR083W, strain WHI5, hits give low values 0.974 | S. cerevisiae deletion strains, locus YOR106W, strain vam3, hits give low values 0.977 | S. cerevisiae deletion strains, locus YOR136W, strain idh2, hits give low values 1 | S. cerevisiae deletion strains, locus YOR144C, strain elg1, hits give low values 1 | S. cerevisiae deletion strains, locus YOR184W, strain ser1, hits give low values 1.01 | S. cerevisiae deletion strains, locus YOR231W, strain MKK1, hits give low values 1 | S. cerevisiae deletion strains, locus YOR265W, strain rbl2, hits give low values 0.974 | S. cerevisiae deletion strains, locus YOR270C, strain vph1, hits give low values 0.926 | S. cerevisiae deletion strains, locus YOR290C, strain snf2, hits give low values 0.944 | S. cerevisiae deletion strains, locus YOR316C, strain cot1, hits give low values 1.01 | S. cerevisiae deletion strains, locus YPL051W, strain arl3, hits give low values 0.985 | S. cerevisiae deletion strains, locus YPL055C, strain LGE1, hits give low values 0.993 | S. cerevisiae deletion strains, locus YPL078C, strain atp4, hits give low values 0.992 | S. cerevisiae deletion strains, locus YPL106C, strain sse1, hits give low values 0.922 | S. cerevisiae deletion strains, locus YPL240C, strain hsp82, hits give low values 0.975 | S. cerevisiae deletion strains, locus YPL256C, strain CLN2, hits give low values 0.981 | S. cerevisiae deletion strains, locus YPR119W, strain clb2, hits give low values 1.01 | S. cerevisiae deletion strains, locus YPR141C, strain kar3, hits give low values 1.01 | S. cerevisiae deletion strains, locus YPR163C, strain tif3, hits give low values 1.01 | S. cerevisiae deletion strains, locus YPR167C, strain met16, hits give low values 1.02 | S. cerevisiae deletion strains, strain wtn01, hits give low values 1.01 | S. cerevisiae strains, strain wild type, hits give low values 0.987

Source: PubChem BioAssay AID1159580 (chemical genetic matrix, 2015)
